# This is a sample that favours compounds with a hit; in the whole collection about 7.4% have one here.
# ELG1 genotox: genotoxicity induction in ELG1-luciferase HEK293T cells; HEK293T ELG1-luciferase reporter, luminescence, 16 h; Potency, µM (highest dose often 46 µM), for the others: at the highest dose activity change, positive = activation, usual class: activators; 330,000 compounds, 1.3% hits; AID 504466; also: % of control where 0% means no effect; nearly all actives have a fitted effect of over 60% in size
#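 DMSO vehicle served as control against compound-treated ELG1-luciferase HEK293T cells; exposure lasted 16 hr at 37 °C and 5% CO2, followed by ONE-Glo luminescence detection after 30 min.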
# NPC1 promoter act: activates the NPC1 promoter. 320,000 compounds, 2.4% hits. Huh7 NPC1 promoter luciferase reporter, 24 h. Potency, µM (doses to about 9.22 µM), for the others: at the top dose activation, hits mostly activators; also: % of control where 0% means no effect; nearly all actives have a fitted effect of over 60% in size
#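 NPC1 promoter–luciferase Huh7 cells; 24 h compound; luminescence.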
# SMN2 splice enh: increases expression of the SMN2 splice variant; 210,000 compounds, 2.8% hits; Potency, µM (series often up to 46.1 µM), without a hit: at the top dose activity change, positive = activation, actives largely listed as activators; AID 1458; HEK293 SMN2-luciferase splicing reporter, luminescence, 30-36 h; also: % of control where 0% means no effect; nearly all actives have a fitted effect of over 55% in size
#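 HEK293 cells carry an SMN2 […]–luciferase reporter in which exon 7 inclusion puts luciferase in frame. Cells were plated 10-12 h before compound addition, then incubated 30-36 h at 37C. ONE-Glo luminescence was read; sodium butyrate at 4.5 mM final served as control.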
# Rab9 prom act: activates the Rab9 promoter | Huh7 Rab9 promoter-luciferase reporter, luminescence, 24 h | Potency, µM (titrated, usually from 9.22 µM), for inactives: at the top dose activation, negative = inhibition, usual class: activators | 320,000 compounds, 2.8% hits | AID 485297; also: % of control where 0% means no effect; nearly all actives have a fitted effect of over 60% in size
#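 Huh7 reporter line, Rab9 promoter upstream of luciferase. Compound exposure 24 h at 37 °C in reduced-serum medium with 10% FBS. Read-out: luminescence.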
# FLuc modulator: inhibits or activates purified firefly luciferase, miR-21 counter-screen; 360,000 compounds, 6.9% hits; Potency, µM (highest dose often 57.5 µM), for the others: at the highest dose activity change, negative = inhibition, usual class: inhibitors; AID 588342; purified FLuc, Km substrates, luminescence inhibition; P08659;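 also: plate controls were vehicle for no effect and reference inhibitor for full effect; nearly all actives have a fitted effect of over 55% in size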
# Target sequence (P08659 whole entry, looked up): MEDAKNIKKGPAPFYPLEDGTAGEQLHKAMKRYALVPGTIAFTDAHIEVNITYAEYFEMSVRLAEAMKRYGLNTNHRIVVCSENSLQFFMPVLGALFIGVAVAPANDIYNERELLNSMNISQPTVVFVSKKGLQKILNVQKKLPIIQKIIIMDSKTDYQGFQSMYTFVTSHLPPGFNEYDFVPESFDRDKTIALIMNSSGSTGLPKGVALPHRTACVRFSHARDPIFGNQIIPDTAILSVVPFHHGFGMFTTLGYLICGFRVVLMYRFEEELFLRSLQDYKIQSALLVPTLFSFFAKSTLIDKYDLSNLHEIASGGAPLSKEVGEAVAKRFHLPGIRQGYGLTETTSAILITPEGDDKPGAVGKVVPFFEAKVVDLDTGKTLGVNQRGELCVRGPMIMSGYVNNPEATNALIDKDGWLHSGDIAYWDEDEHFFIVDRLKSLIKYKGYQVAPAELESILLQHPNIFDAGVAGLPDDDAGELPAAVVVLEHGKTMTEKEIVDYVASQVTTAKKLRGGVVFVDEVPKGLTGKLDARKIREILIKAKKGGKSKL
#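 Purified P. pyralis luciferase (10nM final) with 10uM D-luciferin and 10uM ATP (Km levels) in 50mM Tris acetate pH 7.5, 10mM Mg acetate, 0.01% Tween-20, 0.05% BSA; qHTS 6-point titration, ~60 µM downward; luminescence read.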
# * hit, by the source's call; ? = inconclusive; nt = not tested or not shown; [ ] = remark or other dose. Calls follow the shape of the dose curve; as a rule, active = well fitted curve in the direction sought with a large enough effect; inconclusive = small, poorly fitted or top-dose-only effect, or another doubt; inactive = no such curve, though single readings can be large; an effect the other way counts as inactive or inconclusive. Potency is read from the fitted curve at half-maximal effect.
SMILES,ELG1 genotox,NPC1 promoter act,SMN2 splice enh,Rab9 prom act,FLuc modulator
CC(=O)Nc1c(O)nc(SCC(=O)Nc2ccc(C(C)=O)cc2)[nH]c1=O,9.2µM*,?,?,?,?
COc1ccc2nc(N(Cc3ccccc3)C(=O)CCNC(C)=O)sc2c1,?,?,nt,?,19µM*
CC(C)c1ccc(/C=N/Nc2ccc(C(=O)O)cc2)cc1,?,-23.0%,-70.7%,-23.2%,0.19µM*
Cc1cc(N2CCOCC2)ccc1/C=C1\NC(=O)N(CC(=O)Nc2ccccc2C)C1=O,19.9%,12.5%,?,0.6%,?
CCc1ccc(-n2c(C)nc3cc(C(=O)NCc4cccnc4)ccc32)cc1,-5.4%,-1.0%,3.0%,0.5%,3.6%
COc1ccccc1/C=C/C=N/n1c(-c2ccc(F)cc2)n[nH]c1=S,0.2%,2.8%,nt,1.9%,?
Cc1ccccc1NC(=O)CSC1=Nc2ccccc2C2=NC(Cc3ccccc3)C(=O)N12 (stereo not given),nt,nt,nt,nt,2.4%
Cn1c(/C=N/Nc2nc3ccccc3[nH]2)nc2ccccc21,1.16µM*,?,3.98µM*,3.55µM*,1.51µM*
O=C(COC(=O)CNS(=O)(=O)c1cccc(Br)c1)Nc1ccccc1Sc1ccccc1,-3.7%,-0.8%,-8.8%,0.6%,1.3%
COc1ccccc1NC(=O)c1cccc2c(Br)cccc12,0.2%,22.9%,nt,3.0%,-9.8%
O=C(N/N=C/c1ccsc1)c1ccc2ccccc2n1,12.8%,22.0%,27.3%,?,21.3µM*
c1ccc(C2=Nn3c(nnc3-c3n[nH]c4c3CCC4)SC2)cc1,23.1µM*,-7.2%,?,3.1%,-1.2%
